The values that follow come from article PMC12529666, “Dysregulation of AGO2-miRNA dynamics underlies the AGO2-associated Lessel–Kreienkamp syndrome”.

Common to all, as to test: RNA Bind-n-Seq (nitrocellulose filter binding and sequencing); miR-122 guide loaded in AGO2; 60 min incubation; 30 mM Tris pH 8.0, 100 mM potassium acetate, 2 mM magnesium acetate, 0.5 mM TCEP, 0.005% NP-40, 0.01 mg/ml yeast tRNA; 3 nM AGO2-miR-122, 100 nM RNA library; 60; high values mean tight binding
Holding throughout (conditions): protein: recombinant; tags: His6 (N-terminal, pFastBac HTA)

Test [1] concerns the target AGO2 WT (phosphosite mutant background) (Homo sapiens, UniProt Q9UKV8 1-859, S387D;S824A;S828D;S831D;S834A). A digest of the protocol:
(§1)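 Fold enrichment is each target's read fraction divided by its read fraction in the input library. Sf9 insect cells expressed His-tagged AGO2 from baculovirus; the protein was loaded with a synthetic guide RNA and purified by Ni-NTA and a biotinylated capture oligo. The bound RNA was extracted, reverse-transcribed, barcode-amplified and sequenced on Illumina.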

The next test addresses AGO2 L192P (Homo sapiens, UniProt Q9UKV8 1-859, L192P;S387D;S824A;S828D;S831D;S834A). The method, boiled down:
as §1

For another test, the target named is AGO2 A367P (Homo sapiens, UniProt Q9UKV8 1-859, A367P;S387D;S824A;S828D;S831D;S834A). A digest of the protocol: as §1
Sequence of AGO2 A367P (Q9UKV8 whole entry A367P/S387D/S824A/S828D/S831D/S834A): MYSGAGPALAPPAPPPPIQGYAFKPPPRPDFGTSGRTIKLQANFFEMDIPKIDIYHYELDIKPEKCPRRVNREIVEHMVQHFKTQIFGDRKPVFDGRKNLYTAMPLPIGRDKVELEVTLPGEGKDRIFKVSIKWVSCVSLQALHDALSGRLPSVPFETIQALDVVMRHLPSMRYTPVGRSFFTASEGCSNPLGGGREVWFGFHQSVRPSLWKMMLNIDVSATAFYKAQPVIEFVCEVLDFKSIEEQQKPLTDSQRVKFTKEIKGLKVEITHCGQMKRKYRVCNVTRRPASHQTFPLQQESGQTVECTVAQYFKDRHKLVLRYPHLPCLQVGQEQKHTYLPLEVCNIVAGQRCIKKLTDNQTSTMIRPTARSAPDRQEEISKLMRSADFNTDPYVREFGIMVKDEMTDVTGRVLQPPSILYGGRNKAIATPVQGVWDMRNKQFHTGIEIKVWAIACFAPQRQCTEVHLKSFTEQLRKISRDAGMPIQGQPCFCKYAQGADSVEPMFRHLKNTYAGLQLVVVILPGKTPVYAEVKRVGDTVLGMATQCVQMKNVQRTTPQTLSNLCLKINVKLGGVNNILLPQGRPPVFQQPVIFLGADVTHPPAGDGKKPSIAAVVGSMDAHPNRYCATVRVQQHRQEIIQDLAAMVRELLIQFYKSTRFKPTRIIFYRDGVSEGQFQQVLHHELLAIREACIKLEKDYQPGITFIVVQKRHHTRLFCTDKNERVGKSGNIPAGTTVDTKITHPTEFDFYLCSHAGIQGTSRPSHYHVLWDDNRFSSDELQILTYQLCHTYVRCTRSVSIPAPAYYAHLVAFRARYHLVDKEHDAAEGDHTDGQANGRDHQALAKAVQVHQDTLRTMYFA
The target in a further test is AGO2 T357M (Homo sapiens, UniProt Q9UKV8 1-859, T357M;S387D;S824A;S828D;S831D;S834A). A digest of the protocol: as §1
Sequence of AGO2 T357M (Q9UKV8 whole entry T357M/S387D/S824A/S828D/S831D/S834A): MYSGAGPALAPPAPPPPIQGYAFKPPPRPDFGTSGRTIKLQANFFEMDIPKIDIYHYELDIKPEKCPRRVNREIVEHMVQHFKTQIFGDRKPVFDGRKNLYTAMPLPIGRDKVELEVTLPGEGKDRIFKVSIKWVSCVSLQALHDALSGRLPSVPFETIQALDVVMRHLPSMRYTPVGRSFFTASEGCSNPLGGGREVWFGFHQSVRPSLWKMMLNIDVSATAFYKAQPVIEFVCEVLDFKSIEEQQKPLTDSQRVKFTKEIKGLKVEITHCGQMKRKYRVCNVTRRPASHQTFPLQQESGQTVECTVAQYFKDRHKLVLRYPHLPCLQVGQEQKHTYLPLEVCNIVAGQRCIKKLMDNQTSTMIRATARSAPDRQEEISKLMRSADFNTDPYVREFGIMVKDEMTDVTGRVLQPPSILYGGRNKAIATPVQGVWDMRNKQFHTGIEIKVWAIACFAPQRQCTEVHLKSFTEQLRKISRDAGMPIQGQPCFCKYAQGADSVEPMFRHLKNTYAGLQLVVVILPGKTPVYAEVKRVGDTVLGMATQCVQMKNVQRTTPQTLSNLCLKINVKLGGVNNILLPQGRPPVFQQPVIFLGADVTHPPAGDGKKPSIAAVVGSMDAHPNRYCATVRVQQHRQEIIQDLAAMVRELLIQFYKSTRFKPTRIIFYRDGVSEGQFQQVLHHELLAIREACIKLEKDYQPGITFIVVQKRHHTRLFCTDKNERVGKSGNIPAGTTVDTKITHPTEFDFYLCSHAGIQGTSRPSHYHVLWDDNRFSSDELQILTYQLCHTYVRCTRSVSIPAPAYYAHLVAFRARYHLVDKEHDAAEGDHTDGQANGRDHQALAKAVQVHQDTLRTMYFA
The target of another test is AGO2 F182del (Homo sapiens, UniProt Q9UKV8 1-859, S387D;S824A;S828D;S831D;S834A;del182-182). The method, boiled down: as §1
Sequence of AGO2 F182del (Q9UKV8 other isoform, or with tags, fused parts or gaps S387D;S824A;S828D;S831D;S834A;del182-182): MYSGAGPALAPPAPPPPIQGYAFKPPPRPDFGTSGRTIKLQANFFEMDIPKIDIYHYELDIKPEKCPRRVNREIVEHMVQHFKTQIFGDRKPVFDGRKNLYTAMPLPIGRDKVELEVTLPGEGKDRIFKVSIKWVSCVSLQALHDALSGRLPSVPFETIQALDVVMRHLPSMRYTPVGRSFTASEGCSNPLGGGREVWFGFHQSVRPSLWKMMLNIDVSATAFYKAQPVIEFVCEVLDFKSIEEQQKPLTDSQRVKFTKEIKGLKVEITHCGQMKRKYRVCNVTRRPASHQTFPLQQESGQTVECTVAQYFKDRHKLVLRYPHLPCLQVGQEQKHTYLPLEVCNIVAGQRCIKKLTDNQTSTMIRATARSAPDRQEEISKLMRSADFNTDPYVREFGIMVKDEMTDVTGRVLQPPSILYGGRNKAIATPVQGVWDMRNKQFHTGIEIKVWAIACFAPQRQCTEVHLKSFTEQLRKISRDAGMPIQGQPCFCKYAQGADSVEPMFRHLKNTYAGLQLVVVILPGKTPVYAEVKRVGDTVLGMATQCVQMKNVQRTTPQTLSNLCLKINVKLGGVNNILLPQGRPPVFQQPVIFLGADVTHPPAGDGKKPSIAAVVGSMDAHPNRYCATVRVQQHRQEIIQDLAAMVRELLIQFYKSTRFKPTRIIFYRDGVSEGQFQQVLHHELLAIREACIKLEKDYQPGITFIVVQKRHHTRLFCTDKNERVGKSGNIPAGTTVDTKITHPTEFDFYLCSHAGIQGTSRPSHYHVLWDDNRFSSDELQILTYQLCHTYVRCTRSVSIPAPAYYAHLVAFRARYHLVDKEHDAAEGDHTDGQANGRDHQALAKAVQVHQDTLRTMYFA

Numbering of substitutions follows the chain as printed.

Sequence of AGO2 WT (phosphosite mutant background) (Q9UKV8 whole entry S387D/S824A/S828D/S831D/S834A): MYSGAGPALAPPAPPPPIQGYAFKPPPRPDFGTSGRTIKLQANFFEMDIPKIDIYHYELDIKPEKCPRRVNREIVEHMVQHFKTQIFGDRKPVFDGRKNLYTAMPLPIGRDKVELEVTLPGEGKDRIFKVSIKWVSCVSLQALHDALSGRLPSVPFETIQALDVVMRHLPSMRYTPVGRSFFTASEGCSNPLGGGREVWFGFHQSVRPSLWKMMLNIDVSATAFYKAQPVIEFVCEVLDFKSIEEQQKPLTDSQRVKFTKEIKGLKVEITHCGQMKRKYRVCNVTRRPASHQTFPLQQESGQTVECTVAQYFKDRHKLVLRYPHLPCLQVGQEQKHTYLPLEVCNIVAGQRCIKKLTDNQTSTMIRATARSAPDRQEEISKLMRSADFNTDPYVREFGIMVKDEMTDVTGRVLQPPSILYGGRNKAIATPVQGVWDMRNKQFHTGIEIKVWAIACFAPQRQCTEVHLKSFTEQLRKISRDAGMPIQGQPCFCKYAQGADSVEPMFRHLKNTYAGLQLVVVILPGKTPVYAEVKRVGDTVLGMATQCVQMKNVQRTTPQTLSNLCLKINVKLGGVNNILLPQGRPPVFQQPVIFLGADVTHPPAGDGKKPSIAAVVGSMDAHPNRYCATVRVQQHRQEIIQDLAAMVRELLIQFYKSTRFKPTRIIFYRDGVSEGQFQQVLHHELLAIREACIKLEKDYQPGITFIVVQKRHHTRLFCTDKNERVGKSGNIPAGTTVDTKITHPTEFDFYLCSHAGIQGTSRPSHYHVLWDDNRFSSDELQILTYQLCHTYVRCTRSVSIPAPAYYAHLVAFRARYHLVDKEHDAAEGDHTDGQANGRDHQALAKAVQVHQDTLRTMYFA
Sequence of AGO2 L192P (Q9UKV8 whole entry L192P/S387D/S824A/S828D/S831D/S834A): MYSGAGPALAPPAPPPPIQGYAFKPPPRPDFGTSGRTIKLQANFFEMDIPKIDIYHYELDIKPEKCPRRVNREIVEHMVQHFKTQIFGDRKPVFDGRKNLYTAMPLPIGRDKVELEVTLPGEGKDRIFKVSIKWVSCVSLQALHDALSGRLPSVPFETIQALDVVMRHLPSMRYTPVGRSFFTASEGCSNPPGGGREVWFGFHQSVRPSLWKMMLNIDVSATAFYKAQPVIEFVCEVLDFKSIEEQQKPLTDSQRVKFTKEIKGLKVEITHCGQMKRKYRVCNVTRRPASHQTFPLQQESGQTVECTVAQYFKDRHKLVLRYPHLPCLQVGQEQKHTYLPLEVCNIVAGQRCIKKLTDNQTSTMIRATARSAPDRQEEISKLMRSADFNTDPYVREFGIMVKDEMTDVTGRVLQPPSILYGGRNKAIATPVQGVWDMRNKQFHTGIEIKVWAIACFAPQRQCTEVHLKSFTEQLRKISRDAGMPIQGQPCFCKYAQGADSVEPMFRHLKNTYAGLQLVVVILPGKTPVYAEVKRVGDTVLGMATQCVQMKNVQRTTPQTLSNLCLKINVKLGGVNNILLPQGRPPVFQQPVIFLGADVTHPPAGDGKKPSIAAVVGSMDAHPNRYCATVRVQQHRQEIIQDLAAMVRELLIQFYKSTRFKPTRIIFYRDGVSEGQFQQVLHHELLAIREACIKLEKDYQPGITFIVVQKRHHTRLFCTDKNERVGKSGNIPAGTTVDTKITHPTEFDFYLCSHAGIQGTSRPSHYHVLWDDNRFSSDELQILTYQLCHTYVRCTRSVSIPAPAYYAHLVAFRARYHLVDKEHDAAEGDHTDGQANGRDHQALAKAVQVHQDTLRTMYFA

B1: ACACTTCA (ssRNA)
RNA 1: GAGUUCUACAGUCCGACGAUCCCAACACACUUCACACCUGGAAUUCUCGGGUGCCAA
RNA 2: UGGAGUGUGACAAUGGUGUUUG
DNA 1: GATCGTCGGACTGTAGAACTC
DNA 2: TTGGCACCCGAGAATTCCA
modifications: constant regions annealed to DNA blockers; guide miR-122 5' phosphate
With B1, the binding signal was 0.24 fold enrichment over input in test [1]; 0.941 fold enrichment over input with AGO2 L192P; 0.66 fold enrichment over input with AGO2 A367P; 0.675 fold enrichment over input with AGO2 T357M; 2.79 fold enrichment over input with AGO2 F182del.

B2: GCATTTCA (ssRNA)
RNA 1: B1 RNA 1 with A27G, C30U
RNA 2: UGGAGUGUGACAAUGGUGUUUG
DNA 1: GATCGTCGGACTGTAGAACTC
DNA 2: TTGGCACCCGAGAATTCCA
modifications: constant regions annealed to DNA blockers; guide miR-122 5' phosphate
For B2, the binding signal in test [1] is 0.165 fold enrichment over input; with AGO2 L192P, 0.769 fold enrichment over input; with AGO2 A367P, 0.434 fold enrichment over input; in the test with AGO2 T357M it was 0.679 fold enrichment over input; in the test with AGO2 F182del, 1.83 fold enrichment over input.

B3: ACATCCCA (ssRNA)
RNA 1: B1 RNA 1 with C30U, U31C, U32C
RNA 2: UGGAGUGUGACAAUGGUGUUUG
DNA 1: GATCGTCGGACTGTAGAACTC
DNA 2: TTGGCACCCGAGAATTCCA
modifications: constant regions annealed to DNA blockers; guide miR-122 5' phosphate
Regarding B3, the binding signal is 0.154 fold enrichment over input in test [1]; 0.641 fold enrichment over input with AGO2 L192P; 0.325 fold enrichment over input with AGO2 A367P; 0.628 fold enrichment over input with AGO2 T357M; 1.11 fold enrichment over input with AGO2 F182del.

B4: GCACCTCA (ssRNA)
RNA 1: B1 RNA 1 with A27G, U31C
RNA 2: UGGAGUGUGACAAUGGUGUUUG
DNA 1: GATCGTCGGACTGTAGAACTC
DNA 2: TTGGCACCCGAGAATTCCA
modifications: constant regions annealed to DNA blockers; guide miR-122 5' phosphate
Take B4: the binding signal is 0.17 fold enrichment over input in test [1]; 0.761 fold enrichment over input with AGO2 L192P; 0.505 fold enrichment over input with AGO2 A367P; 0.643 fold enrichment over input with AGO2 T357M; 2.01 fold enrichment over input with AGO2 F182del.

B5: ACATTTCA (ssRNA)
RNA 1: B1 RNA 1 with C30U
RNA 2: UGGAGUGUGACAAUGGUGUUUG
DNA 1: GATCGTCGGACTGTAGAACTC
DNA 2: TTGGCACCCGAGAATTCCA
modifications: constant regions annealed to DNA blockers; guide miR-122 5' phosphate
B5: the binding signal in test [1] is 0.235 fold enrichment over input; in the test with AGO2 L192P, 1.13 fold enrichment over input; with AGO2 A367P, 0.727 fold enrichment over input; in the test with AGO2 T357M, 0.709 fold enrichment over input; in the test with AGO2 F182del, 4.77 fold enrichment over input.

B6: ATACTTCA (ssRNA)
RNA 1: B1 RNA 1 with C28U
RNA 2: UGGAGUGUGACAAUGGUGUUUG
DNA 1: GATCGTCGGACTGTAGAACTC
DNA 2: TTGGCACCCGAGAATTCCA
modifications: constant regions annealed to DNA blockers; guide miR-122 5' phosphate
On to B6, for which the binding signal in test [1] was 0.136 fold enrichment over input; with AGO2 L192P it was 0.646 fold enrichment over input; with AGO2 A367P, 0.396 fold enrichment over input; in the test with AGO2 T357M it was 0.62 fold enrichment over input; with AGO2 F182del, 1.33 fold enrichment over input.

B7: ACACCCTA (ssRNA)
RNA 1: B1 RNA 1 with U31C, U32C, C33U
RNA 2: UGGAGUGUGACAAUGGUGUUUG
DNA 1: GATCGTCGGACTGTAGAACTC
DNA 2: TTGGCACCCGAGAATTCCA
modifications: constant regions annealed to DNA blockers; guide miR-122 5' phosphate
With B7, the binding signal is 0.142 fold enrichment over input in test [1]; 0.6 fold enrichment over input with AGO2 L192P; 0.25 fold enrichment over input with AGO2 A367P; 0.636 fold enrichment over input in the test with AGO2 T357M; 0.799 fold enrichment over input with AGO2 F182del.

B8: GTATTCCA (ssRNA)
RNA 1: B1 RNA 1 with A27G, C28U, C30U, U32C
RNA 2: UGGAGUGUGACAAUGGUGUUUG
DNA 1: GATCGTCGGACTGTAGAACTC
DNA 2: TTGGCACCCGAGAATTCCA
modifications: constant regions annealed to DNA blockers; guide miR-122 5' phosphate
As for B8, the binding signal was 0.18 fold enrichment over input in test [1]; 0.545 fold enrichment over input with AGO2 L192P; 0.446 fold enrichment over input in the test with AGO2 A367P; 0.623 fold enrichment over input in the test with AGO2 T357M; 0.898 fold enrichment over input in the test with AGO2 F182del.

B9: GCACCCCA (ssRNA)
RNA 1: B1 RNA 1 with A27G, U31C, U32C
RNA 2: UGGAGUGUGACAAUGGUGUUUG
DNA 1: GATCGTCGGACTGTAGAACTC
DNA 2: TTGGCACCCGAGAATTCCA
modifications: constant regions annealed to DNA blockers; guide miR-122 5' phosphate
B9: the binding signal in test [1] is 0.164 fold enrichment over input; with AGO2 L192P, 0.6 fold enrichment over input; in the test with AGO2 A367P it was 0.263 fold enrichment over input; with AGO2 T357M, 0.699 fold enrichment over input; with AGO2 F182del, 0.666 fold enrichment over input.

B10: GTGCTCCA (ssRNA)
RNA 1: B1 RNA 1 with A27G, C28U, A29G, U32C
RNA 2: UGGAGUGUGACAAUGGUGUUUG
DNA 1: GATCGTCGGACTGTAGAACTC
DNA 2: TTGGCACCCGAGAATTCCA
modifications: constant regions annealed to DNA blockers; guide miR-122 5' phosphate
Consider B10, for which the binding signal in test [1] was 0.17 fold enrichment over input; with AGO2 L192P, 0.594 fold enrichment over input; with AGO2 A367P, 0.522 fold enrichment over input; in the test with AGO2 T357M, 0.649 fold enrichment over input; with AGO2 F182del, 0.604 fold enrichment over input.

B11: ATACCTCA (ssRNA)
RNA 1: B1 RNA 1 with C28U, U31C
RNA 2: UGGAGUGUGACAAUGGUGUUUG
DNA 1: GATCGTCGGACTGTAGAACTC
DNA 2: TTGGCACCCGAGAATTCCA
modifications: constant regions annealed to DNA blockers; guide miR-122 5' phosphate
For the molecule B11, the binding signal in test [1] is 0.138 fold enrichment over input; with AGO2 L192P, 0.642 fold enrichment over input; with AGO2 A367P it was 0.406 fold enrichment over input; with AGO2 T357M, 0.575 fold enrichment over input; with AGO2 F182del it was 1.82 fold enrichment over input.

B12: ATGCTCCG (ssRNA)
RNA 1: B1 RNA 1 with C28U, A29G, U32C, A34G
RNA 2: UGGAGUGUGACAAUGGUGUUUG
DNA 1: GATCGTCGGACTGTAGAACTC
DNA 2: TTGGCACCCGAGAATTCCA
modifications: constant regions annealed to DNA blockers; guide miR-122 5' phosphate
On to B12, for which the binding signal in test [1] is 0.186 fold enrichment over input; with AGO2 L192P it was 1.56 fold enrichment over input; with AGO2 A367P, 1.45 fold enrichment over input; with AGO2 T357M it was 0.527 fold enrichment over input; with AGO2 F182del, 1.55 fold enrichment over input.

B13: GCATTCCA (ssRNA)
RNA 1: B1 RNA 1 with A27G, C30U, U32C
RNA 2: UGGAGUGUGACAAUGGUGUUUG
DNA 1: GATCGTCGGACTGTAGAACTC
DNA 2: TTGGCACCCGAGAATTCCA
modifications: constant regions annealed to DNA blockers; guide miR-122 5' phosphate
B13: the binding signal in test [1] is 0.182 fold enrichment over input; with AGO2 L192P, 0.661 fold enrichment over input; in the test with AGO2 A367P it was 0.356 fold enrichment over input; with AGO2 T357M it was 0.65 fold enrichment over input; with AGO2 F182del, 1.01 fold enrichment over input.

B14: GCACTCTA (ssRNA)
RNA 1: B1 RNA 1 with A27G, U32C, C33U
RNA 2: UGGAGUGUGACAAUGGUGUUUG
DNA 1: GATCGTCGGACTGTAGAACTC
DNA 2: TTGGCACCCGAGAATTCCA
modifications: constant regions annealed to DNA blockers; guide miR-122 5' phosphate
Turning to B14, the binding signal in test [1] is 0.168 fold enrichment over input; with AGO2 L192P, 0.562 fold enrichment over input; with AGO2 A367P it was 0.306 fold enrichment over input; with AGO2 T357M, 0.561 fold enrichment over input; with AGO2 F182del, 0.786 fold enrichment over input.

B15: ATGTCCCA (ssRNA)
RNA 1: B1 RNA 1 with C28U, A29G, C30U, U31C, U32C
RNA 2: UGGAGUGUGACAAUGGUGUUUG
DNA 1: GATCGTCGGACTGTAGAACTC
DNA 2: TTGGCACCCGAGAATTCCA
modifications: constant regions annealed to DNA blockers; guide miR-122 5' phosphate
On to B15, for which the binding signal in test [1] is 0.155 fold enrichment over input; in the test with AGO2 L192P it was 0.54 fold enrichment over input; with AGO2 A367P, 0.303 fold enrichment over input; with AGO2 T357M it was 0.599 fold enrichment over input; with AGO2 F182del it was 0.697 fold enrichment over input.

B16: GCACTCCG (ssRNA)
RNA 1: B1 RNA 1 with A27G, U32C, A34G
RNA 2: UGGAGUGUGACAAUGGUGUUUG
DNA 1: GATCGTCGGACTGTAGAACTC
DNA 2: TTGGCACCCGAGAATTCCA
modifications: constant regions annealed to DNA blockers; guide miR-122 5' phosphate
For the molecule B16, the binding signal was 85.3 fold enrichment over input in test [1]; 60.8 fold enrichment over input with AGO2 L192P; 86.8 fold enrichment over input with AGO2 A367P; 35.6 fold enrichment over input with AGO2 T357M; 69.5 fold enrichment over input with AGO2 F182del.

B17: ACGTCTCA (ssRNA)
RNA 1: B1 RNA 1 with A29G, C30U, U31C
RNA 2: UGGAGUGUGACAAUGGUGUUUG
DNA 1: GATCGTCGGACTGTAGAACTC
DNA 2: TTGGCACCCGAGAATTCCA
modifications: constant regions annealed to DNA blockers; guide miR-122 5' phosphate
For the molecule B17, the binding signal in test [1] was 0.177 fold enrichment over input; in the test with AGO2 L192P it was 0.659 fold enrichment over input; with AGO2 A367P, 0.413 fold enrichment over input; with AGO2 T357M, 0.689 fold enrichment over input; with AGO2 F182del, 1.38 fold enrichment over input.

B18: ATATCTCA (ssRNA)
RNA 1: B1 RNA 1 with C28U, C30U, U31C
RNA 2: UGGAGUGUGACAAUGGUGUUUG
DNA 1: GATCGTCGGACTGTAGAACTC
DNA 2: TTGGCACCCGAGAATTCCA
modifications: constant regions annealed to DNA blockers; guide miR-122 5' phosphate
As for B18, the binding signal in test [1] is 0.165 fold enrichment over input; in the test with AGO2 L192P, 0.635 fold enrichment over input; with AGO2 A367P it was 0.396 fold enrichment over input; with AGO2 T357M, 0.657 fold enrichment over input; with AGO2 F182del, 1.42 fold enrichment over input.

B19: ACGCCTCA (ssRNA)
RNA 1: B1 RNA 1 with A29G, U31C
RNA 2: UGGAGUGUGACAAUGGUGUUUG
DNA 1: GATCGTCGGACTGTAGAACTC
DNA 2: TTGGCACCCGAGAATTCCA
modifications: constant regions annealed to DNA blockers; guide miR-122 5' phosphate
On to B19, for which the binding signal in test [1] was 0.15 fold enrichment over input; with AGO2 L192P, 0.597 fold enrichment over input; in the test with AGO2 A367P, 0.316 fold enrichment over input; with AGO2 T357M it was 0.623 fold enrichment over input; with AGO2 F182del, 0.822 fold enrichment over input.
